# Bioassay records deposited in PubChem by National Center for Advancing Translational Sciences (NCATS).
# Only a selection was taken, and hits are over-represented in it overall.
# ERG-DNA inh: qHTS for Small Molecule Inhibitors of the ERG Ets/DNA interaction. Potency, µM (titrated, usually from 76.9 µM), for inactives: top-dose FP activity, negative = inhibition, actives largely listed as inhibitors. Transcriptional regulator ERG (Homo sapiens), P11308. 370,000 tested, 0.028% active. fluorescence polarization, His-ERG Ets domain / labelled DNA; active = well fitted inhibition curve with a large enough effect in the polarisation, with a control signal flat; inconclusive = small, poorly fitted or top-dose-only effect, or effect the other way, or a change in a side signal; inactive = no such curve, though single readings can be large or run the other way; the % refers to the polarisation;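 note: polarization taken with two DNA probes labelled with fluorescein and Texas red; potency is the fitted concentration of half-maximal effect; % of control where 0% means no effect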
# Target sequence (P11308 whole entry, looked up, the tested form may be a part): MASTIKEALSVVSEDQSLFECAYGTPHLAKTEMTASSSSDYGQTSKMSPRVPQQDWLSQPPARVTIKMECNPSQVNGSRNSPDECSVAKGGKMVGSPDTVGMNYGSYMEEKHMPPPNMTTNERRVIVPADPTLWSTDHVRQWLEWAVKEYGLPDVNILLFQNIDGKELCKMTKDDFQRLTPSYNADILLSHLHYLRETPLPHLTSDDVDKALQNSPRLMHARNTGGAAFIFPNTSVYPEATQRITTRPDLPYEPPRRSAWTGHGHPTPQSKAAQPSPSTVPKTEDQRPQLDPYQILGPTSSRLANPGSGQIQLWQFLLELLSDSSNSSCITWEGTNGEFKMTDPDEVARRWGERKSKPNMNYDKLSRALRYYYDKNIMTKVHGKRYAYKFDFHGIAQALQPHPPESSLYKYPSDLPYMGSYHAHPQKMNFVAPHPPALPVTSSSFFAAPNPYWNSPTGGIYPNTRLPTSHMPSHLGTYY
#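 His-tagged ERG Ets domain (1 uM in the protein solution; 300mM KCl, 50mM Tris-HCl, 1mM EDTA, 1mM DTT, pH 7.5) received compound, then a probe mix of 5 nM fluorescein-DNA and 100nM Texas-615-DNA. Fluorescence polarization was read for both dyes.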
# RORgamma inh: qHTS for inhibitors of ROR gamma transcriptional activity; Nuclear receptor ROR-gamma (Mus musculus), P51450; Drosophila S2 Gal4-RORgamma UAS-luciferase reporter, 20 h; Potency, µM (top dose mostly 53.6 µM), for the others: at the highest dose activity change, negative = inhibition, most hits filed as inhibitors; 310,000 tested, 5.4% active; note: potency is the fitted concentration of half-maximal effect; % is set by controls: 0 for no effect and ±100 for the full control effect; nearly all actives have a fitted effect of over 60% in size
#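 Read-out: Photinus luciferase luminescence; inhibitors lower reporter signal. Insect Schneider cells with Gal4-ROR gamma fusion under metallothionein promoter, UAS reporter; 700 uM final copper sulfate induction, 20 hr, ambient temperature.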
# Integrin act MD: qHTS for Activators of Integrin-Mediated Alleviation for Muscular Dystrophy. Potency, µM (highest dose often 38.3 µM), for inactives: at the highest dose activation, actives largely listed as activators. alpha7betagal myoblasts, beta-gal FDG fluorescence, 48 h. 350,000 tested, 0.064% active;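 note: potency is the fitted concentration of half-maximal effect; 100% = response of the positive control SU9516; nearly all actives have a fitted effect of over 60% in size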
#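 alpha7betagal+/- myoblasts (passage 13, 250/well) treated 48 h at 37C with compounds at 1:260 dilution of DMSO stock. Lysed, then beta-galactosidase activity read as FDG fluorescence (ex 480/em 540) after 30 min, with pre-read for autofluorescence.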
# Giardia kill: Small Molecules that selectively kill Giardia lamblia: qHTS; activity change, % at 7.66 µM, hits read low; Giardia lamblia trophozoite viability; AID 540267, 2011; 340,000 tested, 0.15% active; in the data active = activity change below about -80%; inconclusive = between about -30% and that limit;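 note: parasites exposed to compound for two days anaerobically before the ATP read; % is set by controls: 0 for no effect and ±100 for the full control effect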
#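 Luminescence from cellular ATP indicates surviving trophozoites (100 cells/well) following 48 hrs anaerobic compound treatment at 37 deg C; signal develops 15-30 min at room temperature.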
# Gal4-VP16 FLuc: VP16 counterscreen qHTS for inhibitors of ROR gamma transcriptional activity; 310,000 tested, 3.5% active; Drosophila S2 Gal4-VP16 UAS-luciferase, luminescence, 20 h; AID 2546, 2010; Potency, µM (highest dose often 53.6 µM), for inactives: at the highest dose activity, negative = inhibition, hits mostly inhibitors;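 note: Gal4-VP16 expression switched on by copper sulfate through the metallothionein promoter; potency is the fitted concentration of half-maximal effect; % is set by controls: 0 for no effect and ±100 for the full control effect; nearly all actives have a fitted effect of over 50% in size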
# * = called active by the depositor; ? = inconclusive; . = not tested or not shown; [ ] = dose if it differs, or a comment. Unless noted, calls come from the whole dose curve; as a rule, active = well fitted curve in the direction sought with a large enough effect; inconclusive = small, poorly fitted or top-dose-only effect, or another doubt; inactive = no such curve, though single readings can be large; an effect the other way counts as inactive or inconclusive.
SMILES,ERG-DNA inh,RORgamma inh,Integrin act MD,Giardia kill,Gal4-VP16 FLuc
COc1ccc(NS(=O)(=O)c2ccc(N3C(=O)CCC3=O)cc2)cc1,6%,43%,20%,-6,2%
COC(=O)C1=C(C)N(C)C(=S)NC1c1c(OC)ccc2ccccc12 (centres undefined),-2%,7.9µM*,14%,-1,?
CCOc1ccc(NC(=O)Cn2c(=O)oc3cc(S(=O)(=O)NC4CCCC4)ccc32)cc1,-1%,.,.,.,.
CSc1ncnc2c1ncn2C1OC(CO)C(O)C1O (centres undefined),.,0%,.,.,-8%
C/C(=N\NC(=O)c1ccccc1)c1ccc2c(c1)OCO2,-16%,20%,4%,-10,?
O=C(CC(=O)N/N=C/c1ccccc1)NCc1ccccc1,2%,2%,0%,13,1%
Cc1ccccc1C(=O)NC(=S)Nc1ccc(S(=O)(=O)N2CCOCC2)cc1,-12%,20µM*,3%,4,18µM*
CCc1nnc(NC(=O)C2Cc3ccccc3CN2S(=O)(=O)CC)s1 (centres undefined),-16%,-21%,-3%,0,4%
Cc1ccc(CNC(=S)Nc2cc(C)ccc2OC(F)F)cc1,-9%,4.5µM*,-7%,2,?
CN(C)C(=S)NC(=O)C(c1ccccc1)c1ccccc1,7%,1.4µM*,15%,3,?
CCC1CCCCN1S(=O)(=O)c1ccc(C(=O)Nc2nnc(-c3ccccc3Cl)o2)cc1 (centres undefined),15%,0.28µM*,-35%,-18,0.0079µM*
N/C(Cc1ccc(Cl)cc1)=N\OC(=O)c1ccccc1,4%,-22%,0%,-4,-22%
CCOC(=O)c1cnc2c(OC)cccc2c1N1CCN(c2ccccc2OC)CC1,10%,-41%,10%,-1,-10%
COc1ccc(-c2cc3nc(C)c(CCC(=O)Nc4ccccc4C(C)=O)c(C)n3n2)c(OC)c1,3%,.,.,.,.
C=CCn1c(SCC)nc2ccccc2c1=O,.,.,.,38,.
COc1cc(/C=C(\C#N)C(=O)NC2CCCCC2C)ccc1OS(=O)(=O)c1ccc(C)cc1 (centres undefined),5%,?,-8%,-16,11µM*
C=CCNC(=S)N/N=C/c1ccc(N(CC)Cc2ccccc2)cc1,2%,0.5µM*,-21%,10,0.71µM*
CCC(=O)NC(=S)Nc1ccc(Cl)cn1,-6%,2.8µM*,14%,-2,?
COc1cccc([C@@H]2Oc3ccc(Br)cc3C[C@H]2O)c1,.,26%,.,.,-5%
COc1cccc(N2CCN(C(=O)Cn3ncc4c3-c3ccccc3OC4)CC2)c1,7%,.,.,.,.
Cc1ccc(-n2cc(CNCCCn3cccn3)c(-c3cccc(C)c3)n2)cc1,-8%,-35%,-73%,11,-6%
COc1cccc([C@@H]2Oc3ccc(Br)cc3C[C@H]2OC(=O)Nc2ccc(OC(F)F)cc2)c1,.,3%,.,.,-10%
CC(CC(=O)c1ccc(F)cc1)N1CCN(c2ccccc2)CC1 (centres undefined),-8%,.,-15%,9,.
COc1ccc(-c2[nH]ncc2CN2CCC(OCc3cccnc3)CC2)c(F)c1,8%,4%,12%,7,-8%
NC(=O)NNC(=S)Nc1cccc2ccccc12,3%,-7%,22%,-1,-6%
SMILES,ERG-DNA inh,RORgamma inh,Integrin act MD,Giardia kill,Gal4-VP16 FLuc
CCN(CC(=O)NCc1ccc(F)cc1)C(=O)c1ccc(COc2ccccc2)cc1,52%,10%,-19%,10,-2%
NC(=S)Nc1ccc2cc[nH]c2c1,4%,5%,15%,-14,0%
O=C1CNC(=S)N1c1nc2ccccc2s1,-27%,0.79µM*,-5%,-5,5.6µM*
O=C(NC1CCCCC1)C(=S)NCCc1ccccc1,-11%,20%,-34%,28,2%
Cc1sc2ncnc(NCCc3ccc(S(N)(=O)=O)cc3)c2c1C,-1%,8.9µM*,-42%,5,2.5µM*
Cc1cc(NC(=S)NC(=O)c2ccco2)c2ccccc2n1,-4%,11µM*,-11%,-12,1%
O=C1CCC=C1C(O)c1ccc(Cl)cc1 (centres undefined),.,10%,.,.,-21%
S=c1[nH]c(-c2ccc(Br)cc2)cn1CCc1ccccc1,1%,6.3µM*,1%,8,20%[10 µM]
COc1ccccc1/C=C/C=N/n1c(-c2ccncc2)n[nH]c1=S,-6%,?,-42%,17,?
CCOC(=O)N/N=C1/C[C@@H](O)[C@@H](O)[C@@H]2[C@@H]3C(=O)N(C(C)(C)C)C(=O)[C@H]3CC[C@@H]12,.,-1%[10 µM],.,.,7%[10 µM]
Cc1ccccc1NC(=S)N(CCN1CCCCCC1)Cc1cccs1,9%,10µM*,0%,-27,?
CCCCc1ccc(-n2c(Cc3cccs3)n[nH]c2=S)cc1,-1%,1.4µM*,14%,16,?
O=C(CN1c2ccccc2Sc2ccccc21)NNC(=S)Nc1ccc(Cl)cc1,2%,10µM*,-24%,8,?
COc1ccc(S(=O)(=O)NCc2cccnc2)cc1,-5%,-6%,36%,-7,4%
N#Cc1nc(-c2ccc(COc3ccccc3)o2)oc1NCc1cccnc1,-5%,.,.,.,.
CC(C)(C)C(=O)Cn1c(=N)n(Cc2ccccc2Cl)c2ccccc21,8%,4.5µM*,-25%,10,?
Cc1[nH]nc2c1C(c1ccc(-c3ccccc3C#N)o1)C(C#N)=C(N)O2 (centres undefined),-8%,8.9µM*,-15%,18,?
Cc1occc1C(=O)NNC(=S)Nc1ccccc1,3%,14µM*,8%,0,10%
CCOc1ccc(-n2nc3ccc(NC(=O)COc4ccccc4C)cc3n2)cc1,-6%,.,.,.,.
O=C(Nc1nc(-c2cc3ccccc3o2)cs1)c1ccc(S(=O)(=O)N2CCCC2)cc1,2%,?,-45%,-1,7.9µM*
COc1ccc(OC)c(C2OCCC=CC2C)c1 (centres undefined),.,-16%[10 µM],.,.,-1%[10 µM]
O=C(Nc1nc2ccccc2[nH]1)C1CCCC1,1%,7.1µM*,-29%,?,?
S=C1Nc2ccccc2Sc2ccc(Cl)cc21,-3%,1.8µM*,1%,15,2.8µM*
O=C(Cc1cccs1)NNC(=S)NC(=O)c1ccco1,18%,7.9µM*,-38%,4,19%
